Results: PubChem BioAssay
A number with no mark means an inactive call. No rule for the calls is given here.

Target: Pantothenate synthetase (Mycobacterium tuberculosis (strain ATCC 25618 / H37Rv)) (UniProt P9WIL5)
Assay: Recombinant Mtb pantothenate synthetase (PanC) inhibitors, coupled enzyme, confirmatory (AID 375);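 also: 0% = full reaction with vehicle and 100% = no enzyme background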
Conditions: coupled enzyme assay; at 10 µM, active compounds read high

Pantothenate synthetase (Mycobacterium tuberculosis (strain ATCC 25618 / H37Rv)), sequence (P9WIL5 whole entry, looked up): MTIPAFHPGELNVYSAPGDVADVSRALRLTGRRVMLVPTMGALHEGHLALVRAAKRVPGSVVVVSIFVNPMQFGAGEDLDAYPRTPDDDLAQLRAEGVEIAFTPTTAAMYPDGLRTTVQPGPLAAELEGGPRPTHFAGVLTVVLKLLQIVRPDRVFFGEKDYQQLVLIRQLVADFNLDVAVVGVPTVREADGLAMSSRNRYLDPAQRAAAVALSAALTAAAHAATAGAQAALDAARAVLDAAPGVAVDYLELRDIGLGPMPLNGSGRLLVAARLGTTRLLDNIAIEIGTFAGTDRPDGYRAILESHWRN

Structure (SMILES) | inhibition
Cc1cc(C(=O)N2CCN(C/C=C/c3ccccc3)CC2)no1 | 0%
Cc1nn(-c2ccc(Cl)cc2)c2sc(C(=O)N3CCN(c4ccccn4)CC3)cc12 | 4%
O=C(COC(=O)CCC1CCCC1)Nc1ccc(Cl)cn1 | 2%
CSc1cccc(NC(=O)C2CCN(S(C)(=O)=O)CC2)c1 | 0%
Cc1cn2c(-c3ccncc3)nnc2s1 | 0%
CCOC(=O)Cn1nnnc1CN(Cc1ccc(OC)cc1)Cc1cc2cc(C)ccc2[nH]c1=O | 1%
CCSc1ccccc1C(=O)NCc1ccc(S(N)(=O)=O)cc1 | 0%
CC(=O)OCC(=O)[C@H]1CC[C@H]2[C@@H]3CC=C4C[C@@H](O)CC[C@]4(C)[C@H]3CC[C@]12C | 1%
O=C(Nc1ccccc1C(F)(F)F)c1cc(S(=O)(=O)N2CCOCC2)ccc1F | 0%
CN=C(C)C1=C(O)C(C(=O)OC)C(C)(C)CC1=O (stereo unspecified) | 0%
COC(=O)c1ccccc1NC(=O)CSc1nnnn1C1CCCCC1 | 6%
COc1ccccc1CC(NC(C)=O)C(=O)NC1CCN(c2nnnn2-c2ccccc2)CC1 (stereo unspecified) | 0%
CCOC(=O)Cn1nnnc1C(C(C)C)N(Cc1cc2c(C)cc(C)cc2[nH]c1=O)C1CCCC1 (stereo unspecified) | 0%
COc1cccc(C2=NOC(C(=O)N3CCN(c4ccccc4)CC3)C2)c1OC (stereo unspecified) | 1%
COc1cc2c(cc1NC(=O)CSc1nnc(Cc3cccs3)n1C)oc1ccccc12 | 6%
C=C(C)Cn1c(CCNC(=O)CC)nc2ccccc21 | 0%
CCN(CCCNC(=O)CCNC(=O)Cn1ccc2ccccc2c1=O)c1ccccc1 | 1%
Cc1c(C)n(C)c2ccc(C(=O)NCc3cccs3)cc12 | 0%
Cc1cccc(Nc2nc3c(c(=O)n(C)c(=O)n3C)n2Cc2ccccc2)c1 | 5%
COC(=O)C1=C(C)NC(=O)C1(Nc1ccc(Cl)cn1)C(F)(F)F (stereo unspecified) | 0%
Cn1c2c(c(=O)n(C)c1=O)C(c1cccc(Br)c1)C1C(=O)c3ccccc3C1=N2 (stereo unspecified) | 9%
O=C(Nc1ccccc1N1CCN(C(=O)c2ccc(Cl)cc2)CC1)c1cc2ccccc2o1 | 3%
COc1c(S(=O)(=O)n2nc(C)cc2C)ccc(Cl)c1Cl | 3%
CCOc1ccc(OCC)c2sc(C)nc12 | 2%
Cc1cc(C)n(-c2ccc(C(=O)Oc3ccc4c(c3)OCO4)cc2)n1 | 1%
COc1ccc(NC(=O)C2CCCN2S(=O)(=O)c2cccc3cccnc23)c(OC)c1 (stereo unspecified) | 6%

Structure (SMILES) | inhibition
Cc1cc2oc(C(=O)NC3CCS(=O)(=O)C3)c(C)c2cc1C (stereo unspecified) | 0%
CCOc1ccccc1C(=O)NCC(=O)OCC(=O)N1C(C)CCCC1C (stereo unspecified) | 7%
NC(CO)C(=O)NNCc1ccc(O)c(O)c1O (stereo unspecified) | 0%
COc1ccc(C(=O)N(CCCO)Cc2cc3c(C)ccc(C)c3[nH]c2=O)cc1OC | 0%
O=C(c1ccc(S(=O)(=O)N2CCOCC2)cc1)N1CCc2ccccc2C1 | 0%
Cn1c(-c2ccc(F)cc2)cnc1SCC(=O)Nc1ccccc1N1CCOCC1 | 0%
CC(=O)N1CCc2cc(S(=O)(=O)NC(C(=O)NCc3ccccc3)C(C)C)ccc21 (stereo unspecified) | 3%
O=C(O)c1cc(-c2ccccc2Cl)n[nH]1 | 2%
CCN1C(=O)c2cccc3c(NC(=O)c4ccc(S(=O)(=O)N(C)C)cc4)ccc1c23 | 1%
O=C(Nc1ccccc1)N1C(=O)C2(OCCO2)c2ccccc21 | 0%
CCC(=O)Oc1ccc(C(CC)C(CC)c2ccc(OC(=O)CC)cc2)cc1 (stereo unspecified) | 0%
Cc1ccc(CNC(=O)CCCn2c(=O)c3ccccc3n(CC(=O)NCc3ccco3)c2=O)cc1 | 0%
Cc1ccc(C)c(N2CCN(CCCNC(=O)Cn3cc4c(n3)CCCCC4)CC2)c1 | 2%
c1cn(CC2(Cn3ccnc3)COC2)cn1 | 1%
CC(C)(C)n1nc2c(c1NC(=O)COc1ccc(Cl)cc1)CSC2 | 0%
O=c1c[n+]([O-])c2ccccc2n1OCc1c(F)cccc1F | 4%
CC1(C)CC(=O)C(C=Nc2ccncc2)=C(O)C1 | 0%
CC(=O)c1ccc(N2CCN(C(=O)c3cc(C)on3)CC2)cc1 | 0%
CCOC(=O)C1CCCN(C(=O)c2cc(=O)c3ccccc3o2)C1 (stereo unspecified) | 5%
CC(C(=O)NC1CCCCCC1)N(c1ccccc1)S(C)(=O)=O (stereo unspecified) | 0%
COc1cccc(C(=O)OCn2nnc3ccccc3c2=O)c1 | 0%
COc1ccc(-c2nnc(SCC(=O)N3CCOCC3)o2)cc1OC | 0%
O=C(CN1CCN(c2ccc(F)cc2)CC1)OCc1ccccc1 | 3%
CC(=O)c1cccc(NC(=O)CCNS(=O)(=O)c2cccc3nsnc23)c1 | 0%
CCC(C)NC(=O)CCNS(=O)(=O)c1ccc(Br)cc1 (stereo unspecified) | 0%
CN(C)CCCN1C(=O)c2oc3ccc(Cl)cc3c(=O)c2C1c1cccnc1 (stereo unspecified) | 0%

Structure (SMILES) | inhibition
CCOc1cccc2cc(C(=O)N3CCN(C/C=C/c4ccccc4)CC3)c(=O)oc12 | 0%
Nc1sccc1C(=O)c1ccc(Cl)cc1 | 0%
CC(C(=O)Nc1ccccc1-c1ccccc1)N1CCN(C(=O)c2ccco2)CC1 (stereo unspecified) | 0%
Cc1[nH]c(=O)[nH]c(=O)c1S(=O)(=O)N1c2ccc(F)cc2CCC1C (stereo unspecified) | 0%
Cc1cccc(C(=O)O)c1NC(=O)c1ccc(F)cc1 | 1%
O=C(O)c1ccc(COc2ccc(Cl)cc2)o1 | 0%
CC(=O)Nc1ccc(S(=O)(=O)N2CCN(Cc3ccncc3)CC2)cc1 | 8%
OC(COc1ccccc1)CN1C2=NCCCN2c2ccccc21 (stereo unspecified) | 1%
CCOC(=O)c1oc2c(CN3CCN(C)CC3)c(O)ccc2c(=O)c1-c1ccccc1OC | 0%
COCCCNS(=O)(=O)c1ccc2c(c1)CCN2C(C)=O | 0%
COC(=O)c1[nH]c(C)c(/C(O)=C2\C(=O)C(=O)N(CCCN3CCOCC3)C2c2ccccn2)c1C (stereo unspecified) | 8%
O=C1C2ON(c3ccccc3)C(c3cccnc3)C2C(=O)N1c1ccccc1 (stereo unspecified) | 4%
Cc1nnc(SCC(=O)N(C(C)C)C(C)C)nc1C | 7%
CC(C)Oc1ccc2c(=O)c(-c3ccccc3)coc2c1 | 4%
CCOc1cc(C(=O)N(C)Cc2cc3cc(OC)ccc3[nH]c2=O)cc(OCC)c1OCC | 0%
O=C(c1cn(-c2ccccc2)nc1-c1cccs1)N1CCN(c2ccccn2)CC1 | 2%
CN(C)C(=O)CSc1nnc2sc3ccccc3n12 | 0%
O=C(COc1ccccc1Cl)NCc1ccco1 | 3%
CC(=O)Nc1nc(C)c(-c2csc(Nc3ccc(O)cc3)n2)s1 | 0%
COc1ccc(NC(=O)N(C2CCCCC2)C2CCN(C(C)C)CC2)c(OC)c1 | 0%
CCOc1ccccc1N1CCN(S(=O)(=O)c2cccc3nsnc23)CC1 | 0%
Nc1ccc(S(=O)(=O)Nc2ccccn2)cc1 | 0%
CC1CCc2cc(F)cc3c(O)c(C(=O)Nc4cnccn4)c(=O)n1c23 (stereo unspecified) | 0%
CCn1c(=O)c(C(=O)Nc2cccnc2)c(O)c2ccccc21 | 0%
N#Cc1c(N)c(C(=O)c2ccccc2)n2c1CCCC2 | 6%
CCOC(=O)N1CCN(Cc2ccccc2F)CC1 | 19%

Structure (SMILES) | inhibition
c1ccc2c(-c3nc(C4CCCCC4)no3)cc(-c3ccncc3)nc2c1 | 1%
O=C1C2C3C=CC(C3)C2C(=O)N1CNc1ccc(O)cc1 (stereo unspecified) | 3%
CCOC(=O)c1c(N)sn(-c2ccccc2)c1=S | 5%
CCOc1cc(C(=O)NCc2nnc(SCC(=O)OC)n2C)cc(OCC)c1OCC | 2%
COc1ccccc1-c1nnc(SCC(=O)N2CC(C)CC(C)C2)o1 (stereo unspecified) | 4%
O=C(/C=C1\NC2(CCCC2)Cc2ccccc21)N1CCOCC1 | 0%
Cc1ccc2[nH]c(=O)c(-c3noc(-c4ccncc4)n3)cc2c1 | 2%
CN=c1sc2ccccc2n1CC(O)COCc1ccco1 (stereo unspecified) | 0%
Cc1nc2sc3c(c2c(=O)o1)CCC3 | 2%
COc1cccc(NC(=O)Nc2cccs2)c1 | 0%
COc1ccc(C)cc1NC(=O)CCC(=O)Nc1ccc2nc(N3CCN(C)CC3)cc(C)c2c1 | 0%
CCCCC1C(=O)N(c2ccccc2)N(c2ccccc2)C1=O | 0%
CCOC(=O)CC(=O)Nc1c(C)cc(C)cc1C | 4%
CCOc1ccc(C2/C(=C(/O)c3ccccc3)C(=O)C(=O)N2CCCN(C)C)cc1OC (stereo unspecified) | 0%
Fc1cccc(Cl)c1Cn1nnc2c(NCc3ccccn3)ncnc21 | 0%
CCOC(=O)c1ccc(-c2c(C(=O)OCC)oc3cc(O)c(CC)cc3c2=O)o1 | 3%
CC(C)(C)n1ncc2c(=O)n(CC(=O)NCc3ccc(F)cc3)cnc21 | 4%
Cc1nc(=S)n(-c2ccccc2)[nH]1 | 0%
COC(=O)C1=C(C)OC(N)=C(C#N)C1c1c(C)nn(-c2ccccc2)c1Cl (stereo unspecified) | 0%
Cc1csc(NC(=O)C(Cc2ccccc2)n2cccc2)n1 (stereo unspecified) | 5%
CCOC(=O)c1ccc2nc(C)c3c(c2c1)OC(C)C3 (stereo unspecified) | 0%
O=C(N1CCOCC1)N1CCC(NC(=O)C23CC4CC(CC(C4)C2)C3)CC1 | 0%
CC1Cc2ccccc2N1CC(=O)NC(=O)NCc1ccco1 (stereo unspecified) | 2%
